The supplement of paper PMC6411743
± gives the standard deviation of the averaged measurements. Targets with the largest changes are over-represented here; the source holds about 6,200 in all.

Experiments:
Assay in all cases: NP40-soluble protein abundance relative to vehicle (solubility fold change) (ratio); higher = more soluble protein in presence of AMP-PNP
[1] = target: T1, A0A087WXD1|Q96T83 (UniProt Q96T83)
T1 sequence (whole entry): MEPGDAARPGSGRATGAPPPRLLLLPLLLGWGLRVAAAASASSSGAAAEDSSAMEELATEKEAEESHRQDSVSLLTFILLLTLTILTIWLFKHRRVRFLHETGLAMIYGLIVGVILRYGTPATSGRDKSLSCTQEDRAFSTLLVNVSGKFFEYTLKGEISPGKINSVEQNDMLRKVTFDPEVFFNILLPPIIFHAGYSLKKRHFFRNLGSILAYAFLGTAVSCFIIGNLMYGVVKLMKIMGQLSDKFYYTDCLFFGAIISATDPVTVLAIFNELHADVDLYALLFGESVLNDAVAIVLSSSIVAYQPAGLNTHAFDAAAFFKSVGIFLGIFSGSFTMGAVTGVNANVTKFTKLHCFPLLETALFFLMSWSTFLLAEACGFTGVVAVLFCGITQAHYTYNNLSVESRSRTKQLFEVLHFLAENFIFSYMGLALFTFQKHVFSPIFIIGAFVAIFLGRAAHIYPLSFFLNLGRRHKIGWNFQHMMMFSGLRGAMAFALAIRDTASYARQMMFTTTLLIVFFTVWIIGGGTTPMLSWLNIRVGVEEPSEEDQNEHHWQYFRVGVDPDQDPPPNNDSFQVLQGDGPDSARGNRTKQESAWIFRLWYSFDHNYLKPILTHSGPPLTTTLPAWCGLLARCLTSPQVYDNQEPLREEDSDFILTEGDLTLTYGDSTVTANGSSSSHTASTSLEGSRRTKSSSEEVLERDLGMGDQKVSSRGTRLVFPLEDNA
In short: (§1)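 Values are fold changes against the detergent-processed vehicle, based on vsn-normalised intensities. Jurkat crude lysate was treated at eight concentrations from 0.1 to 10 mM (10 min at room temperature, then 3 min at 37 °C), solubilised with 0.8% NP40 and benzonase, ultracentrifuged and analysed by TMT-labelled LC-MS/MS over three independent experiments.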

[2] = target: A0A087WY00|F8W6H6|Q9Y4I1|Q9Y4I1-2|G3V394|Q9Y4I1-3 (UniProt Q9Y4I1)
In short: as §1

[3] = target: T2, A0A087WYG2|E9PFH7|Q9UPT6 (UniProt Q9UPT6)
T2 sequence (whole entry): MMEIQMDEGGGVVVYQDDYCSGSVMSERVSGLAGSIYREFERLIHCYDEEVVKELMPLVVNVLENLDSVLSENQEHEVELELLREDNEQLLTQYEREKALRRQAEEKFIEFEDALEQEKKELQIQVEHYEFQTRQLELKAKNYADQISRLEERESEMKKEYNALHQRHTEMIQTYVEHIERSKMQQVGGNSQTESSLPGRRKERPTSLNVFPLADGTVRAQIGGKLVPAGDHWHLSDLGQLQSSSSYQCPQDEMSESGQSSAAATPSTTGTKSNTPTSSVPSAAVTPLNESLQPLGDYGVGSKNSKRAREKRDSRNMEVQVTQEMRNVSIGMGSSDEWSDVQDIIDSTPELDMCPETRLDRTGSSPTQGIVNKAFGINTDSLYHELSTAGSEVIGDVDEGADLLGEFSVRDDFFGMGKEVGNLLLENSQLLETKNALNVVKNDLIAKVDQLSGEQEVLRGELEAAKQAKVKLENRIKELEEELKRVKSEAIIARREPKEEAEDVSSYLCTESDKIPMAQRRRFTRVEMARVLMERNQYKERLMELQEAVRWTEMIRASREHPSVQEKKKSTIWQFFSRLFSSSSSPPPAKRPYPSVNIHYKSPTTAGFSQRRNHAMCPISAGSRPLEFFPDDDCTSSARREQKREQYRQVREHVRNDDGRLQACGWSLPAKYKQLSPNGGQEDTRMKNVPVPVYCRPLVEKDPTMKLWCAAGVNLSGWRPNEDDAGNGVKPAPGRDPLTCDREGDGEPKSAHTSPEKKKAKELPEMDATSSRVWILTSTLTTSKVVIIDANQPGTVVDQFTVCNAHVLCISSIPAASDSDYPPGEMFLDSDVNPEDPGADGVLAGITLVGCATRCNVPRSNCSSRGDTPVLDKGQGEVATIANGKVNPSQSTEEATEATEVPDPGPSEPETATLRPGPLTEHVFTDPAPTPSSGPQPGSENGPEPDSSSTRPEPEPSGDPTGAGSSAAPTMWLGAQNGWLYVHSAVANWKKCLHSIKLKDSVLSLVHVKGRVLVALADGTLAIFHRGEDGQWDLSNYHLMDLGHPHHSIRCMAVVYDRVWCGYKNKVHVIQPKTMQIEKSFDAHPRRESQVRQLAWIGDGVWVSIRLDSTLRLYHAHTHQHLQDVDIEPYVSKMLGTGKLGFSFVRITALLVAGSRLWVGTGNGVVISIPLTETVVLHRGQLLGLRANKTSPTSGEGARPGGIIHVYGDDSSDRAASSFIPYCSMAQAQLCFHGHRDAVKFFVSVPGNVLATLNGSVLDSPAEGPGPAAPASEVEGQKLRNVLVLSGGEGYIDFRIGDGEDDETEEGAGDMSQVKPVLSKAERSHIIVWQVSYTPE
In short: as §1

[4] = target: T3, A0A087WYN9|Q7Z478 (UniProt Q7Z478)
T3 sequence (whole entry): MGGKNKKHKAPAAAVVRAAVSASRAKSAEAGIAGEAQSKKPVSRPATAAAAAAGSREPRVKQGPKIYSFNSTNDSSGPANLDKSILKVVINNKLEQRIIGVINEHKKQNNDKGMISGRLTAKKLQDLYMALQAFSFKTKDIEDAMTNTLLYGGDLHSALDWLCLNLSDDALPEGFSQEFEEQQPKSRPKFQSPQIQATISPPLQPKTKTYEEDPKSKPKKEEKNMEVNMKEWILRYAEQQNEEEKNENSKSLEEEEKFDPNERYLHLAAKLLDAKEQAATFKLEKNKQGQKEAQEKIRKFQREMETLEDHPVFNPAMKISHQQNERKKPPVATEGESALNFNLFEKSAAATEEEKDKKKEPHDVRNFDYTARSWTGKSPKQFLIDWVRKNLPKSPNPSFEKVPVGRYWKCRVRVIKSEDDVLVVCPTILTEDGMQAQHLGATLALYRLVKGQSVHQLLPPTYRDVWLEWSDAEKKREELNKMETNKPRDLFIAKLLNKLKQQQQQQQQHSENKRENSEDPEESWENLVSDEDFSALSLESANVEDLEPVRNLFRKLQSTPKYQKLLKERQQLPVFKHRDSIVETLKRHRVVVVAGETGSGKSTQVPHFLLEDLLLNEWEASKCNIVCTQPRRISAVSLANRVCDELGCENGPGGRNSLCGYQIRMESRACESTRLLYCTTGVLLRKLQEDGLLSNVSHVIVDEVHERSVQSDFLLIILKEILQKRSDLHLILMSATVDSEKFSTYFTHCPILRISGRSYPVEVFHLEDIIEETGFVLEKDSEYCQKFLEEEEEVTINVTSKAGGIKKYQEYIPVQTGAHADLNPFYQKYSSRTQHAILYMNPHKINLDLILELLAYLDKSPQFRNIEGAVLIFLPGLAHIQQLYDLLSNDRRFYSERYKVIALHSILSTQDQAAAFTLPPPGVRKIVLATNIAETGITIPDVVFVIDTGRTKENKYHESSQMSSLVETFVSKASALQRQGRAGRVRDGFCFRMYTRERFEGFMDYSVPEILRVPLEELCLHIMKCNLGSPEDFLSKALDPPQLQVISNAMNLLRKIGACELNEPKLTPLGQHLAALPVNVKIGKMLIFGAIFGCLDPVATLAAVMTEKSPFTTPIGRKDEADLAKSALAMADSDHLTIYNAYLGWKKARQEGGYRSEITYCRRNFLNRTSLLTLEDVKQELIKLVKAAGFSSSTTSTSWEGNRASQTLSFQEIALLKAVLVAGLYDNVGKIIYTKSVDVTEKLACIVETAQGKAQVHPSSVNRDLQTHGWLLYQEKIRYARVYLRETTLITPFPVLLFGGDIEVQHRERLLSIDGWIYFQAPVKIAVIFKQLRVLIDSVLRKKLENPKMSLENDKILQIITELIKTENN
In short: as §1

[5] = test system: A0A087WZ62
In short: as §1

[6] = target: T4, A0A087X0V5|P29728|P29728-2 (UniProt P29728)
T4 sequence (whole entry): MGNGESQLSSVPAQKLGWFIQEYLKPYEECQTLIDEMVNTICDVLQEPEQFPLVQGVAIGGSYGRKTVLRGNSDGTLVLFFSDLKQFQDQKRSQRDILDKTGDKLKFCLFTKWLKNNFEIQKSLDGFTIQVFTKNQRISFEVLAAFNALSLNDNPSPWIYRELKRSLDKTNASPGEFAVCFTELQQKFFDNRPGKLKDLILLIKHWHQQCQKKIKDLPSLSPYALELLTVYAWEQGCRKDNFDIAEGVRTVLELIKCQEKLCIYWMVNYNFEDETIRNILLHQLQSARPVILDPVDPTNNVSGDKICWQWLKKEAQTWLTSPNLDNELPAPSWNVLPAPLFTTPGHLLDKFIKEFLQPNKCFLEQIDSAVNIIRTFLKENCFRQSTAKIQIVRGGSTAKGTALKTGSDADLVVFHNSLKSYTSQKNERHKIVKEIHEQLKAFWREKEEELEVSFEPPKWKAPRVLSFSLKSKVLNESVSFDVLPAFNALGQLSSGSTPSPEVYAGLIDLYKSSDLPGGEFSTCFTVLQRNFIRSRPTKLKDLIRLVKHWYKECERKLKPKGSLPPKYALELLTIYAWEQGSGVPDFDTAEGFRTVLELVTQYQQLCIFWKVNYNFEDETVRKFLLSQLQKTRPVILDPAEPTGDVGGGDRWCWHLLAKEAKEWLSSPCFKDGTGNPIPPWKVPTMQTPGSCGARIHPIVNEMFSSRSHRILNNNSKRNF
In short: as §1

[7] = target: A0A087X1K6|H0YK05|Q9Y2Y9 (UniProt Q9Y2Y9)
In short: as §1

[8] = target: A0A087X1Z1|A0A0G2JPW5|A0A0G2JQX1|A0A0G2JSA7|Q96RT8|Q96RT8-2 (UniProt Q96RT8)
In short: as §1

[9] = target: A0A096LP25|Q2M2I8|Q2M2I8-2 (UniProt Q2M2I8)
In short: as §1

Chain of A0A087X1K6|H0YK05|Q9Y2Y9 (Q9Y2Y9 whole entry, one chain of several): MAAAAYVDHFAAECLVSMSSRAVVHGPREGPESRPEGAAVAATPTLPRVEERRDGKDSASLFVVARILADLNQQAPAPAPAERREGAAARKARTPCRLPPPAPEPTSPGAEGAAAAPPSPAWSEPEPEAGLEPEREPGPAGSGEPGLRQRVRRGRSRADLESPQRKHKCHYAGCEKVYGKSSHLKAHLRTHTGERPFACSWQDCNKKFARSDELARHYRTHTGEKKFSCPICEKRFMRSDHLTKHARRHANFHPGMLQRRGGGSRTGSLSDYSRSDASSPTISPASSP
Chain of A0A096LP25|Q2M2I8|Q2M2I8-2 (Q2M2I8 whole entry, looked up, one chain of several): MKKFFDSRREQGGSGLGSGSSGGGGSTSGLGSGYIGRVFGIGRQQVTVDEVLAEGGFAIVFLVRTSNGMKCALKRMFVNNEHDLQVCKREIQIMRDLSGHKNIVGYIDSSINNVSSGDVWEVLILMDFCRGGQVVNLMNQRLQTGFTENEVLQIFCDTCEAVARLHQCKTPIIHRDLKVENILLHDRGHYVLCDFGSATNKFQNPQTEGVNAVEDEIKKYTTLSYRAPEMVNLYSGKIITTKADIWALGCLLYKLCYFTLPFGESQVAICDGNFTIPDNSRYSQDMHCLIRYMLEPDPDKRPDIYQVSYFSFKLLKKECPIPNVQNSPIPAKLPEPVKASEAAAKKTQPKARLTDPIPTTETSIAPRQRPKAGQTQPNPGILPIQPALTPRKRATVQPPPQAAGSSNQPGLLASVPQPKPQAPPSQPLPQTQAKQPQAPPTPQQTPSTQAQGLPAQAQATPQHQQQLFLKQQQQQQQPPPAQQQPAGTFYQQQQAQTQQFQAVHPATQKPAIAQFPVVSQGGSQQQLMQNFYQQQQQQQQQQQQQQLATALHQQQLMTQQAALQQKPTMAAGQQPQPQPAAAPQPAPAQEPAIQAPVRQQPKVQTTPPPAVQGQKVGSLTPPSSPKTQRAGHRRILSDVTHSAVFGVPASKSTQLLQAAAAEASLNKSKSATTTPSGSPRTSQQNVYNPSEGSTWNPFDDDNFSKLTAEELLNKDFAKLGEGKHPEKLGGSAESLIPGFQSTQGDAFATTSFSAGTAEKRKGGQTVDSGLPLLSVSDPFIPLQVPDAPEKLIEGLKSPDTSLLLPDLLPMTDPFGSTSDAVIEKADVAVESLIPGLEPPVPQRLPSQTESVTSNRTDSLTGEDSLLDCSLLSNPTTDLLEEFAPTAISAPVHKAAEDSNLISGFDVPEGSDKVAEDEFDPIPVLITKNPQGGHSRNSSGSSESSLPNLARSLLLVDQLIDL
Chain of A0A087X1Z1|A0A0G2JPW5|A0A0G2JQX1|A0A0G2JSA7|Q96RT8|Q96RT8-2 (Q96RT8 whole entry, one chain of several): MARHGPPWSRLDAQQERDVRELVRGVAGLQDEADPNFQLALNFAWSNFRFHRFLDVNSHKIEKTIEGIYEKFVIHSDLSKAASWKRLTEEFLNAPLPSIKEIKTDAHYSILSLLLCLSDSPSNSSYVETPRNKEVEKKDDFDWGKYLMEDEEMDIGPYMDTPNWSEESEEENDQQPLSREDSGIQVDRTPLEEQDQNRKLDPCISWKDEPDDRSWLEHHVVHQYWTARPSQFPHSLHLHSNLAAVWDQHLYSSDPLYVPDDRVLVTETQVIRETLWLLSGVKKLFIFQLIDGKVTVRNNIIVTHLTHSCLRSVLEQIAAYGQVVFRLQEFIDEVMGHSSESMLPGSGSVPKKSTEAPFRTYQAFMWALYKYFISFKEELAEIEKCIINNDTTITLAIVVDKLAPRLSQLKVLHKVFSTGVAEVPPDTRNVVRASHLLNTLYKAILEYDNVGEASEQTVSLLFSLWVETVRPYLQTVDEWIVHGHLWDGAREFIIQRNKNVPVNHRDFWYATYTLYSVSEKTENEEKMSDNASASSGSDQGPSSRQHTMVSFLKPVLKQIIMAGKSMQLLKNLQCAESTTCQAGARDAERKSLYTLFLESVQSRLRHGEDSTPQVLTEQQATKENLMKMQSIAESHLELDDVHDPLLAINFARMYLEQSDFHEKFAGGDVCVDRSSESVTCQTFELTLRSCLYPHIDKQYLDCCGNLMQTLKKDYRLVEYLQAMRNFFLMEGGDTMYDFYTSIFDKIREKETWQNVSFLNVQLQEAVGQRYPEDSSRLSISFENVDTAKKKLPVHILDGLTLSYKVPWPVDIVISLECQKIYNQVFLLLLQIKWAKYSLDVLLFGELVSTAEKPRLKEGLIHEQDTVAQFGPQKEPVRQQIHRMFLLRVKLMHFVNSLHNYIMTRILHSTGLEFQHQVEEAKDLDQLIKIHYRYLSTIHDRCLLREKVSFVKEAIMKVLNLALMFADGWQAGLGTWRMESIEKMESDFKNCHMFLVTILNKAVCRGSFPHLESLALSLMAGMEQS
Chain of A0A087WY00|F8W6H6|Q9Y4I1|Q9Y4I1-2|G3V394|Q9Y4I1-3 (Q9Y4I1 whole entry, one chain of several): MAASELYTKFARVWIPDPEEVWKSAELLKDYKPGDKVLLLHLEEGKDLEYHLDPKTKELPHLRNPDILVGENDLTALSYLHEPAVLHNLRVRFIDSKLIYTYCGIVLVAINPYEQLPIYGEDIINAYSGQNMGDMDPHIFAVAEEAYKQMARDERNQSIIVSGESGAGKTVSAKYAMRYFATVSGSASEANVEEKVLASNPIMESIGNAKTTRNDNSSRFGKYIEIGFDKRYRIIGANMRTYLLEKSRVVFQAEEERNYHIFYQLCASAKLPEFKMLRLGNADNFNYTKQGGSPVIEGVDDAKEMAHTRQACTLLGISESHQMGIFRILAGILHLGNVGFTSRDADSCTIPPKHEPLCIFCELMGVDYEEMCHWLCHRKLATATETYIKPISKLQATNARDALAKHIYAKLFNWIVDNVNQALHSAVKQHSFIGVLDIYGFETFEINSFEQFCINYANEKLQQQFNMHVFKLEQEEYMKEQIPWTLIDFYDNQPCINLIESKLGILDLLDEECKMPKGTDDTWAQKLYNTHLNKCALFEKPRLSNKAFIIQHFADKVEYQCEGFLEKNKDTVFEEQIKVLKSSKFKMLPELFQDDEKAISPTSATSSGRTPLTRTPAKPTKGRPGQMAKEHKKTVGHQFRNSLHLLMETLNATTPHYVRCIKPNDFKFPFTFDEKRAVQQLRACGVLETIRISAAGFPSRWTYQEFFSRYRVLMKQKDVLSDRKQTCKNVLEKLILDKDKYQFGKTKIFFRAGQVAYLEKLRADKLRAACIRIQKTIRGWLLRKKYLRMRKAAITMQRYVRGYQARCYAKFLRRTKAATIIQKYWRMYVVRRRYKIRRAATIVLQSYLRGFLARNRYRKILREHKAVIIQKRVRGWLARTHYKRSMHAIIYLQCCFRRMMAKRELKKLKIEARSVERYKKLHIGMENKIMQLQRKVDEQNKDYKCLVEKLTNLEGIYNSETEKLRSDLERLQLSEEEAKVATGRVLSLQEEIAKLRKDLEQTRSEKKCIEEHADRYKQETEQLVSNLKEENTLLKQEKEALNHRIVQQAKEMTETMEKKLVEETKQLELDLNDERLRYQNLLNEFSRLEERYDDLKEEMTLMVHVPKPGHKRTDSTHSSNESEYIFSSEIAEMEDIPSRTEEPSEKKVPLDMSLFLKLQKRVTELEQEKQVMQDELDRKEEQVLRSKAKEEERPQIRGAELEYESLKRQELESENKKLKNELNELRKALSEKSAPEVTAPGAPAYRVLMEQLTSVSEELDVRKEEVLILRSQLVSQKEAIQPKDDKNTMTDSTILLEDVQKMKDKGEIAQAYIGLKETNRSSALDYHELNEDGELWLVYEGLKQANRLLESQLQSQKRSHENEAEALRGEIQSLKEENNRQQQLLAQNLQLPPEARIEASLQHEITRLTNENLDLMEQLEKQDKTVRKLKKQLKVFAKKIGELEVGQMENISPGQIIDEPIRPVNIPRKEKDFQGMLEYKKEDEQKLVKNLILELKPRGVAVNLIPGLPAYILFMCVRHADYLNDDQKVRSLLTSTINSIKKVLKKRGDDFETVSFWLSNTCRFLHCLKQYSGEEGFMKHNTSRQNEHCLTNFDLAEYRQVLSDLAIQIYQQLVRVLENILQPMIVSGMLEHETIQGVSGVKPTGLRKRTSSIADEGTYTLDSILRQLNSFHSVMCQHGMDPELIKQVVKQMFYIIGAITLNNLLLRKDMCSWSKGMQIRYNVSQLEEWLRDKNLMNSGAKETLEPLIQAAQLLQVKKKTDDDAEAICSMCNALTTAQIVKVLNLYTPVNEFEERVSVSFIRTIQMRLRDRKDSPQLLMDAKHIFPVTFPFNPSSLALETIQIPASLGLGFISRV

Nc1ncnc2c1ncn2[C@@H]1O[C@H](COP(=O)(O)OP(=O)(O)NP(=O)(O)O)[C@@H](O)[C@H]1O [adenylyl imidodiphosphate]
NP40-soluble protein abundance ([1]; concentration: 1mM): 0.971 ± 0.05
NP40-soluble protein abundance ([1]; concentration: 2mM): 0.973 ± 0.015
NP40-soluble protein abundance ([1]; concentration: 4mM): 0.958 ± 0.033
NP40-soluble protein abundance ([1]; concentration: 6mM): 0.948 ± 0.038
NP40-soluble protein abundance ([1]; concentration: 8mM): 0.935 ± 0.027
NP40-soluble protein abundance ([1]; concentration: 10mM): 0.9324 ± 0.0081
NP40-soluble protein abundance ([2]; concentration: 1mM): 1.9 ± 0.27
NP40-soluble protein abundance ([2]; concentration: 2mM): 1.97 ± 0.29
NP40-soluble protein abundance ([2]; concentration: 4mM): 2.07 ± 0.28
NP40-soluble protein abundance ([2]; concentration: 6mM): 2 ± 0.31
NP40-soluble protein abundance ([2]; concentration: 8mM): 1.96 ± 0.29
NP40-soluble protein abundance ([2]; concentration: 10mM): 2.01 ± 0.24
NP40-soluble protein abundance ([3]; concentration: 1mM): 1.01 ± 0.034
NP40-soluble protein abundance ([3]; concentration: 2mM): 1.03 ± 0.025
NP40-soluble protein abundance ([3]; concentration: 4mM): 1.03 ± 0.025
NP40-soluble protein abundance ([3]; concentration: 6mM): 0.988 ± 0.026
NP40-soluble protein abundance ([3]; concentration: 8mM): 0.981 ± 0.022
NP40-soluble protein abundance ([3]; concentration: 10mM): 1 ± 0.023
NP40-soluble protein abundance ([4]; concentration: 1mM): 1.31 ± 0.067
NP40-soluble protein abundance ([4]; concentration: 2mM): 1.49 ± 0.079
NP40-soluble protein abundance ([4]; concentration: 4mM): 1.73 ± 0.18
NP40-soluble protein abundance ([4]; concentration: 6mM): 1.9 ± 0.22
NP40-soluble protein abundance ([4]; concentration: 8mM): 2.01 ± 0.24
NP40-soluble protein abundance ([4]; concentration: 10mM): 2.1 ± 0.29
NP40-soluble protein abundance ([5]; concentration: 1mM): 0.976 ± 0.026
NP40-soluble protein abundance ([5]; concentration: 2mM): 0.963 ± 0.027
NP40-soluble protein abundance ([5]; concentration: 4mM): 0.931 ± 0.022
NP40-soluble protein abundance ([5]; concentration: 6mM): 0.952 ± 0.014
NP40-soluble protein abundance ([5]; concentration: 8mM): 0.946 ± 0.028
NP40-soluble protein abundance ([5]; concentration: 10mM): 0.936 ± 0.017
NP40-soluble protein abundance ([6]; concentration: 1mM): 1.13 ± 0.0059
NP40-soluble protein abundance ([6]; concentration: 2mM): 1.07 ± 0.091
NP40-soluble protein abundance ([6]; concentration: 4mM): 1.26 ± 0.049
NP40-soluble protein abundance ([6]; concentration: 6mM): 1.24 ± 0.086
NP40-soluble protein abundance ([6]; concentration: 8mM): 1.358 ± 0.011
NP40-soluble protein abundance ([6]; concentration: 10mM): 1.29 ± 0.02
NP40-soluble protein abundance ([7]; concentration: 1mM): 0.998 ± 0.029
NP40-soluble protein abundance ([7]; concentration: 2mM): 0.998 ± 0.03
NP40-soluble protein abundance ([7]; concentration: 4mM): 0.971 ± 0.024
NP40-soluble protein abundance ([7]; concentration: 6mM): 1.01 ± 0.016
NP40-soluble protein abundance ([7]; concentration: 8mM): 0.991 ± 0.03
NP40-soluble protein abundance ([7]; concentration: 10mM): 0.996 ± 0.0047
NP40-soluble protein abundance ([8]; concentration: 1mM): 0.946 ± 0.021
NP40-soluble protein abundance ([8]; concentration: 2mM): 1 ± 0.057
NP40-soluble protein abundance ([8]; concentration: 4mM): 0.951 ± 0.032
NP40-soluble protein abundance ([8]; concentration: 6mM): 0.972 ± 0.029
NP40-soluble protein abundance ([8]; concentration: 8mM): 0.962 ± 0.018
NP40-soluble protein abundance ([8]; concentration: 10mM): 0.96 ± 0.016
NP40-soluble protein abundance ([9]; concentration: 1mM): 1.07 ± 0.02
NP40-soluble protein abundance ([9]; concentration: 2mM): 1.11 ± 0.041
NP40-soluble protein abundance ([9]; concentration: 4mM): 1.11 ± 0.026
NP40-soluble protein abundance ([9]; concentration: 6mM): 1.09 ± 0.024
NP40-soluble protein abundance ([9]; concentration: 8mM): 1.08 ± 0.02
NP40-soluble protein abundance ([9]; concentration: 10mM): 1.11 ± 0.012
